Assay results as given in ChEMBL document CHEMBL4888484, “Replenishing the malaria drug discovery pipeline: Screening and hit evaluation of the MMV Hit Generation Library 1 (HGL1) against asexual blood stage Plasmodium falciparum ,using a nano luciferase reporter read-out” (2022).
The whole screen tested about 4,800 compounds, of which about 410 (8.5%) showed an effect of 50% or more. The sample as a whole holds a higher share of strong results than the screen did.

Each compound was assayed on Plasmodium falciparum (assay: Confirmatory screen in NF54 pLDH assay, in single point, at 2uM, 72h). Conditions: timepoint 72 hour.
Assay type: functional, Erythrocyte

First: O=C(NCc1cccc(C(F)(F)F)c1)c1csc(C(=O)NC2CCCC2)n1
Second: O=C(NC1CCCC1)c1n[nH]c(=O)c2ccccc12
The “% Inhibition” value of the first is lower: -3% for the first, 7% for the second.

Going from `Cc1ccccc1N1C2=CCCCCN2C[C@]1(O)c1ccc(Br)cc1` to `COc1ccc(C2=CN(CC(=O)c3ccc(Cl)cc3)C3=CCCCCN23)cc1`, the “% Inhibition” value rises from 14% to 41%.

Compared with `COC1CCC(CC(=O)N[C@H]2CC(=O)N(c3ccccc3)C2)CC1` (some centres not stated), `CCc1cc(C(=O)N2CCC[C@H](C)C2)c2c(C3CC3)nn(-c3ccccc3)c2n1` is lower in “% Inhibition” value: 10% for the first, 4% for the second.

First: O=S(=O)(c1cccc(F)c1)c1cnc2c(F)cccc2c1-c1cccc(F)c1
Second: Cc1ccccc1S(=O)(=O)NCc1nnc(C(=O)Nc2ccc(F)cc2F)s1
The “% Inhibition” value of the first is lower: -3% for the first, 11% for the second.

Compared with `Cc1nn(-c2ccccn2)c(O)c1C(c1ccccc1)c1c(C)nn(-c2ccccn2)c1O`, `c1ccc(CNc2ncnc3c2cnn3-c2ccccn2)cc1` is lower in “% Inhibition” value: 86% for the first, 7% for the second.

Going from `COc1ccc(-c2nn(-c3ccccc3)c(O)c2C(c2ccc(C(=O)O)cc2)c2c(-c3ccc(OC)cc3)nn(-c3ccccc3)c2O)cc1` to `COc1ccc(C(=O)N2c3ncnn3C(c3ccccc3)CC2c2ccc(C)cc2)cc1OC` (configuration not stated), the “% Inhibition” value rises from 4% to 98%.

Going from `Cc1ccc2c(c1)c1c(n2S(=O)(=O)c2ccc(C(C)(C)C)cc2)CCCN(C)C1` to `Cc1ccc(S(=O)(=O)N2CCCC(=O)c3ccccc32)cc1`, the “% Inhibition” value falls from 94% to 0%.

First: Cc1ccc(S(=O)(=O)N2CCN(S(C)(=O)=O)C2)cc1
Second: Cc1ccc(CS(=O)(=O)NC(=O)N2CCC(c3ccccc3)CC2)cc1
The “% Inhibition” value of the first is lower: -3% for the first, 10% for the second.

First: CCC1(CC)NC(=O)N(CC(=O)Nc2cccc(CC(=O)OC)n2)C1=O
Second: CCC(=O)Nc1ccc(Oc2c(C)c(C(=O)O)nn2-c2ccccc2CC)c(S(=O)(=O)NCC(C)C)c1
The “% Inhibition” value of the first is lower: -20% for the first, 9% for the second.

Going from `CN(CCN)c1ccc(Br)cc1C#N` to `Cc1onc(N)c1S(=O)(=O)Nc1ccncc1`, the “% Inhibition” value falls from 9% to -2%.

First: O=C(CN1C=CCC=C1c1nc(-c2ccc(Br)cc2)cs1)c1ccccc1
Second: COc1ccc(C(=O)CN2C=CCC=C2c2nc(-c3ccc(Cl)cc3)cs2)cc1
The “% Inhibition” value of the first is lower: 46% for the first, 73% for the second.

First: COc1ccc(NC(=O)c2cc3c(C)nn(-c4ccccc4)c3s2)cn1
Second: COc1ccccc1C(=O)N(Cc1cccs1)c1ccc(C)c(Cl)c1
The “% Inhibition” value of the first is higher: 9% for the first, 1% for the second.

First: O=C1C2C(Cc3ccccc3)NC3(C(=O)Nc4ccccc43)C2C(=O)N1c1cccc(C(F)(F)F)c1 (configuration not stated)
Second: O=C(c1nnn(-c2ccccc2Cl)c1-c1cccnc1)N1CCC(Cc2ccccc2)CC1
The “% Inhibition” value of the first is higher: 6% for the first, -8% for the second.

First: COc1ccc(C2CC(c3ccccc3)N(C(C)=O)c3ncnn32)cc1 (configuration not stated)
Second: COc1cccc2c1OCC(=O)N([C@@H](C)c1ccccc1)C2
The “% Inhibition” value of the first is higher: -7% for the first, -12% for the second.

Compared with `COc1ccc(C(=O)Nc2nnc([C@H]3CC(=O)N(c4ccc(C)cc4)C3)o2)cc1OC`, `COc1cc2c(cc1OC)CN(C(=O)c1cccc(N3C(=O)C(C)(C)CS3(=O)=O)c1)CC2` is higher in “% Inhibition” value: -19% for the first, 3% for the second.

Compared with `O=C(NCCCn1ncc2c(Cl)cccc21)C1CCC1`, `COc1ccc(CN2CCC(C(=O)NCCCN3CCOCC3)CC2)c(OC)c1` is higher in “% Inhibition” value: 8% for the first, 9% for the second.

Compared with `CCc1ccc(NC(=O)Cc2c(C)nc3nc(-c4ccccc4C)nn3c2C)cc1`, `CCNc1nc(C)cc(Nc2ccc(NC(=O)c3cc(C)ccc3C)cc2)n1` is higher in “% Inhibition” value: 3% for the first, 99% for the second.

First: C[C@H](NS(C)(=O)=O)C(=O)NC(C)(C)Cc1ccccc1Cl
Second: CC(C)(C)OC(=O)NS(=O)(=O)NCc1ccccc1
The “% Inhibition” value of the first is lower: 2% for the first, 4% for the second.

Compared with `CCCN1CCC(NCc2ccc(-c3cccc(Cl)c3Cl)o2)CC1`, `c1ccc(Oc2ccc(CNCc3nnc4n3CCCCC4)o2)cc1` is lower in “% Inhibition” value: 98% for the first, 9% for the second.

Compared with `CCOCC(=O)Nc1ccc(OC(F)(F)F)cc1`, `O=C(CC(F)(F)F)NCc1ccccn1` is lower in “% Inhibition” value: -14% for the first, -21% for the second.

Compared with `Cc1ccccc1N1C(O)=Nc2ccccc2S1(=O)=O`, `Cn1n[n+](CC(=O)Nc2ccccc2Cl)c2ccccc21` is higher in “% Inhibition” value: -19% for the first, 3% for the second.

Compared with `Cc1nnc(Cn2nnc(C(=O)NCC3(CC(C)C)CCC3)c2C)o1`, `Cc1nnc(-c2cnn(C)c2N)n1C[C@H]1CCCO1` is higher in “% Inhibition” value: -24% for the first, 9% for the second.

Going from `c1ccc(-c2nnc3nc(N4CCOCC4)nc(N4CCOCC4)n23)cc1` to `CCc1ccc(C(=O)N2CCCN(c3nc(C4CCOCC4)nc4c3cnn4-c3ccccc3)CC2)cc1`, the “% Inhibition” value falls from 6% to -7%.

Going from `Cc1cc(CNC(=O)c2csc(=O)[nH]2)n(C)n1` to `Cc1cc(C)n(C(=O)Cn2nc(C(F)F)cc2C)n1`, the “% Inhibition” value falls from 12% to 11%.

Going from `CCc1ccc2ncc(C(=O)c3ccc(Cl)cc3)c(O)c2c1` to `O=C(NCCN1CCCC1)c1ccc2nc(-c3ccc(Cl)cc3)cn2c1`, the “% Inhibition” value rises from 1% to 70%.

Compared with `CC(=O)c1nc2cc(F)c(N3CCOCC3)cc2nc1C`, `COc1ccc(Cl)cc1S(=O)(=O)c1cnc(N2CCOCC2)nc1N` is higher in “% Inhibition” value: -13% for the first, 10% for the second.

Compared with `O=C(NCCc1cccs1)c1cnn2c(-c3ccc4c(c3)OCO4)ccnc12`, `O=C(NCc1ccco1)c1ccc2c(c1)OCO2` is higher in “% Inhibition” value: -8% for the first, -7% for the second.

First: CCCn1ccnc1-c1cn(Cc2cc3ccccc3[nH]2)nn1
Second: N#Cc1c(CN2CCOCC2)cc(=O)n2c1[nH]c1ccccc12
The “% Inhibition” value of the first is higher: 54% for the first, 0% for the second.

First: O=C(c1ccc2ccccc2c1)N1CCC[C@H]1c1nc2ccccc2s1
Second: O=C(N[C@@H]1CN(Cc2ccccn2)CCC[C@H]1O)c1ccc(OCc2ccccc2)cc1
The “% Inhibition” value of the first is lower: 11% for the first, 42% for the second.

Going from `Cn1n[n+](CCCCC(Cl)(Cl)Cl)c2ccccc21` to `Cc1n(CC(=O)c2ccccc2)c2ccccc2[n+]1CC(=O)c1ccccc1`, the “% Inhibition” value rises from 52% to 66%.

First: CCC(CC)(NCC(=O)NC1CC1)c1ccc(Cl)cc1
Second: O=C(N[C@@H](N1CCCCC1)C(Cl)(Cl)Cl)c1ccc(Cl)cc1
The “% Inhibition” value of the first is lower: -1% for the first, 0% for the second.

Compared with `COC(=O)[C@H](C)N(C(=O)CO)c1c(C)cccc1C`, `Cc1ccccc1[C@H](CC(=O)O)NC(=O)C(F)(F)F` is higher in “% Inhibition” value: 10% for the first, 16% for the second.

Compared with `COc1cccc(NC(=O)Nc2ccc3c(c2)NC(=O)C(C)(C)O3)c1`, `COc1cccc(NC(=O)N2CCN(c3nc4ccccc4n(Cc4ccccc4)c3=O)CC2)c1` is higher in “% Inhibition” value: -4% for the first, 0% for the second.

First: Cc1sc2ncnc(N3CCCCC3)c2c1C(=O)NCc1cccc(Cl)c1
Second: Cc1c(Cl)cccc1C(=O)N1CCC[C@H](Cn2cncn2)C1
The “% Inhibition” value of the first is higher: 10% for the first, 1% for the second.

Compared with `N=C1CCCN1c1c(Cl)cccc1Cl`, `O=C(NCCN1CCCC1)c1ccc2c(c1)OCCO2` is lower in “% Inhibition” value: 5% for the first, -7% for the second.

First: COc1ccc(-c2cc3c(N4CCN(Cc5ccc6c(c5)OCO6)CC4)nccn3n2)cc1OC
Second: O=C(Nc1ccc2c(c1)OCO2)c1c(-c2ccc(Cl)cc2)nc2n1CCS2(=O)=O
The “% Inhibition” value of the first is lower: -2% for the first, 6% for the second.

Going from `Cc1cccc2[nH]cc(CCNC(=O)N3CCC4CCC(C3)N4C)c12` (configuration not stated) to `Cn1cc(C(=O)NCC2CCN(S(=O)(=O)c3cccs3)CC2)cn1`, the “% Inhibition” value falls from 11% to 2%.

First: O=C(O)c1ccc(N(C(=O)c2ccc3c(c2)OCO3)C(=O)c2ccc3c(c2)OCO3)cc1O
Second: O=C(CCC(=O)Nc1cccnc1)NCc1ccc2c(c1)OCO2
The “% Inhibition” value of the first is higher: 15% for the first, 6% for the second.

`CCOC(=O)C1CCC(CN(Cc2ccc(OC)cc2)S(=O)(=O)c2cc(C(=O)Nc3ccc(OCC)cc3)ccc2F)CC1` (configuration not stated) and `CCc1ccc(NC(=O)[C@@H]2CCn3c(C(=O)c4ccccc4)ccc32)cc1` are the same in “% Inhibition” value: 6% for the first, 6% for the second.

First: CN1CCN(c2nc(O)c3c(n2)NC(=O)C[C@H]3c2c(F)cccc2Cl)CC1
Second: CN1CCN(c2c(F)cc3c(=O)c(C(=O)O)cn(-c4ccc(OC5CC6CCC5(C)C6(C)C)c(F)c4)c3c2F)CC1 (configuration not stated)
The “% Inhibition” value of the first is lower: -6% for the first, -4% for the second.

First: O=C(c1ccccc1)n1c(=O)n(C(=O)c2ccccc2)c2ccccc21
Second: O=C(Nc1ccn(Cc2cccnc2)n1)c1ccc(-c2ccccc2F)o1
The “% Inhibition” value of the first is higher: 7% for the first, 6% for the second.

First: C[C@@H](CNS(=O)(=O)c1ccco1)N(C)S(=O)(=O)c1ccco1
Second: CCc1ccc(NC(=O)[C@H](C)N2CCC(NS(=O)(=O)c3cccs3)CC2)cc1
The “% Inhibition” value of the first is lower: 4% for the first, 77% for the second.

First: CC(CNc1ccccn1)N1CCOCC1C (configuration not stated)
Second: C[C@@H](CNc1ncc(C(=O)N2CCOCC2)cc1Cl)c1nncn1C
The “% Inhibition” value of the first is higher: 0% for the first, -9% for the second.

Going from `C#C[C@H](C)OC(=O)c1cccc(Nc2cnccn2)c1` to `O=C(Nc1cccnc1)c1ccc(-c2ccc(Cl)c(Cl)c2)o1`, the “% Inhibition” value rises from 10% to 89%.

First: CCNC(=O)NCCOC(=O)Cc1cc(Cl)cc2c1OCC2
Second: Cc1nc(CNS(=O)(=O)Cc2ccc(F)c(Cl)c2)sc1C
The “% Inhibition” value of the first is lower: -1% for the first, 3% for the second.

Compared with `COCc1cnc(NC(=O)NC2(c3ncccn3)CCOCC2)s1`, `O=C(Nc1ccc(N2CCOCC2)cc1)Nc1ccc(F)cc1F` is lower in “% Inhibition” value: 10% for the first, 7% for the second.

Going from `O=c1ccn2c(n1)O[C@H]1[C@H](OC3CCCCO3)[C@@H](COC3CCCCO3)O[C@H]12` (some centres not stated) to `Cn1nc(C(=O)NC2CCCCC2)cc1C(=O)NC1CCCCC1`, the “% Inhibition” value rises from -17% to 12%.

First: Cc1cc(NC(=O)[C@@H](c2ccccc2)N2CCCCC2=O)sn1
Second: CCC(=O)N1CCN(c2cc(Nc3ccc(C)cc3)nc(C)n2)CC1
The “% Inhibition” value of the first is higher: 1% for the first, -1% for the second.

First: COC(=O)C1=C(C(=O)OC)SC(=C2C(=S)C(C)(C)N(C(=O)COc3ccc4ccccc4c3)c3ccccc32)S1
Second: CCNc1nc(C)cc(Nc2ccc(NS(=O)(=O)c3c(C)noc3C)cc2)n1
The “% Inhibition” value of the first is lower: 7% for the first, 100% for the second.

Going from `Cc1ccc(CN2CCN(C[C@@H](O)Cn3c4ccccc4n4c(=O)cc(C)c(C#N)c34)CC2)c(C)c1` to `Cc1ccc(C)c(S(=O)(=O)NCCNc2ccc(Nc3ccncc3)nn2)c1`, the “% Inhibition” value falls from 96% to 29%.

Going from `Cc1cc2n(n1)C(C(F)(F)F)CCN2C(=O)C(C)N1C(=O)C2CCCCC2C1=O` (configuration not stated) to `CCC(=O)Nc1nc2c(OC)cc(NS(=O)(=O)c3c(C)noc3C)cc2s1`, the “% Inhibition” value rises from 4% to 10%.
